Pemphigus Ab inh: human desmoglein-3 autoantibody binding inhibition; P32926; DSG3-coupled beads, scFv-anti-DSG3-GFP binding, flow cytometry; stronger effect = lower value; binding (percent of control), % at 10 µM; 0.48% of 310,000 active; AID 588358;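 active = binding more than 3 SD below its plate's average and above zero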;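 also: hits lower antibody fragment binding to DSG3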
Target sequence (P32926 whole entry, looked up, the tested form may be a part): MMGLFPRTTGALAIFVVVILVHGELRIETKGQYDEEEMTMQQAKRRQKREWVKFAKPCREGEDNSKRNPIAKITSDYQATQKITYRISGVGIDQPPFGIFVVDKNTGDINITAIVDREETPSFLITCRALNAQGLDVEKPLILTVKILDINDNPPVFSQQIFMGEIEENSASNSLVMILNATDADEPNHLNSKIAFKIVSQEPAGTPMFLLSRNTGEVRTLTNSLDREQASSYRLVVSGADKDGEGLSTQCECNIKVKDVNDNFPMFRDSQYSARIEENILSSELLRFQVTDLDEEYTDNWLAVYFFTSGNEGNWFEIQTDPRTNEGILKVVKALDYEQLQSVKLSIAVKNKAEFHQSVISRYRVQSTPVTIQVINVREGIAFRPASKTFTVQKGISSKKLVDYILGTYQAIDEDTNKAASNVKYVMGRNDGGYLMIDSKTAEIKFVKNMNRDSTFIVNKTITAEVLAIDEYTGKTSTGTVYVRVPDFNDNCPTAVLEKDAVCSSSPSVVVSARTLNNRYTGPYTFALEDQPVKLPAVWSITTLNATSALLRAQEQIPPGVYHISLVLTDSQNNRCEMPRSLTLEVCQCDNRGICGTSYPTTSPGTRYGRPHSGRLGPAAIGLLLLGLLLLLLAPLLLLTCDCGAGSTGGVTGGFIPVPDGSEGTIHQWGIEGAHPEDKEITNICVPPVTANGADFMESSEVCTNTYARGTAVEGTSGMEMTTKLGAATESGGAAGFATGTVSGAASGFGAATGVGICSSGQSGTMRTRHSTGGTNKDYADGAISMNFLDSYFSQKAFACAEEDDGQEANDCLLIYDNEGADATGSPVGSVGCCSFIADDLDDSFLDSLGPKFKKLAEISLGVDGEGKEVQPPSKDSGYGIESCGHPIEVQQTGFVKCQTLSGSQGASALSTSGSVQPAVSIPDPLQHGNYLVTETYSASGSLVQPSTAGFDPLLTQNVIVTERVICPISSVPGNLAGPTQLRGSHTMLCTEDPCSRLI
NSD2 inh: blocks human histone methyltransferase NSD2. NSD2 peptide methylation, AlphaScreen, 120 min. inhibition, % at 12.5 µM. 0.54% of 310,000 active
N-glyco inh: blocks N-linked glycosylation in D54 reporter cells | 0.23% of 360,000 active | D54 ERlucT glycosylation luciferase reporter, 24 h; percent of 100 nM tunicamycin response | AID 588692 | reporter increase, % at 12.5 µM;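 active = mean luciferase reporter signal, scaled so untreated is 0 and the glycosylation-blocking control 100, at or above a set limit in every replicate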;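 also: luciferase carries N-glycosylation sites so blocking glycosylation raises the light; 0% = median of neutral control wells and 100% = median of 100 nM tunicamycin wells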
CaV13 ICDI inh: Disruptors of the CACNA1D IQ motif to Ca2+-dependent inactivation inhibitor domain association, primary screening, Förster resonance energy transfer in intact living … | 0.098% of 340,000 active | HEK cells, CFP/YFP FRET ICDI-IQ, plate reader, 10 min; percent FRET-ratio fall versus neutral wells | AID 743397 | inhibition, % at 12.3 µM;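 active = mean replicate inhibition of at least 30% and at least 1% of replicates passing that level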;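 also: 0% = median of the neutral control wells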
Vif inh: HIV Vif inhibition. HEK293T cells, Vif self-association by quenched fluorescence, imaging, 24 h. inhibition, % at 7.49 µM. 0.35% of 340,000 active; in the data active = inhibition above about 50%, passing the limit was not always enough
ATG4B inh: inhibitors of human ATG4B cysteine protease | inhibition, % at 8.33 µM | Q9Y4P1 | ATG4B cleavage of LC3-PLA2, NBD-HPC fluorescence, 1 h | AID 504462 | 0.51% of 340,000 active; in the data active = inhibition above about 40%
ATG4B conf: ATG4B (human) inhibition, single-dose confirmed; shares compounds with ATG4B inh; ATG4B protease fluorescent substrate cleavage assay; inhibition, % at 8.33 µM; 92% of 320 active; AID 504757; in the data active = inhibition above about 39%
PLA2 counter: PLA2 (human) inhibition in ATG4B counter-screen. shares compounds with ATG4B inh. purified PLA2, NBD-C6-HPC fluorescence, 45 min. inhibition, % at 8.33 µM. 66% of 1,600 active. AID 588402
* marks the source's active call; other numbers are inactive results; . = no result given. Rows were chosen to be rich in hits. Some 1.9% of all compounds tested hit in one or more screens of this group. Rule as the data show it, unless noted: active = inhibition above about 50%; inactive = the rest.

SMILES	Pemphigus Ab inh	NSD2 inh	N-glyco inh	CaV13 ICDI inh	Vif inh	ATG4B inh	PLA2 counter	others
COc1ccc(-c2nc(CS(=O)(=O)CC(=O)NCc3ccccc3Br)c(C)o2)cc1	102.8	.	1.9	-6.5	.	83.8*	91.8*
O=C(O)c1ccc(S(=O)(=O)/N=C2\C=C(Nc3ccccc3F)C(=O)c3ccccc32)cc1	107.3	119.8*	-16.4	-7.0	-3.1	76.7*	75.5*
CC1(C)Cc2c(cnn2-c2ccccc2)-c2c1c1ccccc1n2CC(O)CBr (stereo not drawn)	88.2	-1.4	-3.3	-2.2	-2.9	47.5*	57.2*
CCc1cccc(CC)c1NC(=O)CSc1nnc(C2CC2)n1N	97.9	-0.9	1.9	-2.8	-6.6	-9.8	.
Cc1cc(C)c2[nH]c(=O)c(CN(CC3CCCO3)S(=O)(=O)c3ccc4c(c3)OCCO4)cc2c1 (stereo not drawn)	101.0	0.1	0.0	-10.2	-7.2	-6.8	.
CC(=O)Nc1cc(C(=O)N2CCc3ccccc3C2)ccc1Sc1ccc(Cl)cc1	97.1	-3.1	0.0	-5.5	-5.0	40.5*	50.7*
O=C(Nc1nnc(-c2ccccc2)o1)Nc1ccccc1Cl	105.0	.	-2.4	-6.4	15.6	-6.3	.
O=C(Oc1cncc(Cl)c1)c1sccc1Cl	102.0	.	-0.1	-5.3	5.1	98.3*	-11.7
CCC(=O)c1ccc(N2CCN(C(=O)c3ccc(Br)cc3)CC2)c(F)c1	99.5	0.9	-3.7	-5.0	-1.6	-7.5	.
Cc1cc2nc(-c3ccc(SCC(=O)NC(C)C)nc3)[nH]c2cc1C	.	0.5	.	.	.	.	.
O=C(/C=C\c1ccccc1OC(=O)c1ccccc1F)c1cc2ccccc2o1	89.1	-0.7	5.6	-4.7	-17.8	44.6*	51.2*
Cc1onc(-c2ccccc2Cl)c1C(=O)NC(=S)NCC(=O)c1ccccc1	103.6	-2.2	1.8	-4.0	-0.7	44.8*	47.1
O=C1C=CC(=Nc2ccc(F)cc2)O1	125.3	-6.0	4.0	-2.2	-1.0	1.9	.
CC(C)c1ccc(NC2CCCN(C(=O)CCN3CCCCC3=O)C2)cc1 (stereo not drawn)	.	-1.3	-0.8	-6.4	-3.1	6.5	.
Cc1cc(Br)c(OCc2ccc(C(=O)N/N=C3\CC4CC=CC34)cc2)c(Br)c1 (stereo not drawn)	101.6	0.8	-0.9	-4.8	-4.2	47.7*	49.1
Cc1cc(C)nc(N/N=C/c2cccc(Cl)c2)n1	108.2	-2.0	0.3	-2.6	5.2	-4.7	.
O=C(Cc1cccc2ccccc12)N/N=C/c1ccc(O)c([N+](=O)[O-])c1	103.4	3.7	-1.6	-2.6	-2.2	-5.1	.
CCN1C(=O)/C(=C/C=C2/Sc3ccccc3N2CCO)SC1=S	.	1.5	-3.6	-6.6	-5.5	2.6	.
CCc1noc(C)c1C(=O)OCC(=O)NCCc1ccc(OC)cc1	95.8	-1.2	1.4	-4.3	1.8	-0.8	.
COc1ccc(C(C)=O)cc1CSc1nc2ccccc2c(=O)n1-c1ccccc1	101.4	-0.3	1.0	-4.7	-0.5	35.1	.
O=c1cc(O)c2sc3nc(C(F)(F)F)c4c(c3c2[nH]1)CCCCC4	114.3	-0.7	0.5	-7.9	-5.3	45.0*	40.7	ATG4B conf=59.3*
CC(C)c1ccc(NC2CCCN(C(=O)c3ccsc3)C2)cc1 (stereo not drawn)	128.3	10.6	-0.5	-5.2	-6.6	76.6*	78.2*
CCOc1ccc(C2=NNC(c3cccs3)=Nc3ccc(OC)cc32)cc1	107.1	6.4	.	.	.	58.7*	72.7*
O=c1c(Cc2ccc(Cl)cc2)c(O)ccn1Cc1cccs1	86.9	-3.6	1.9	-1.9	0.3	-7.6	.
Cc1ccc(-n2c(O)c(C=Nc3ccccc3-c3n[nH]c(=S)[nH]c3=O)c3ccccc3c2=O)c(C)c1	101.8	36.1	-2.1	-4.0	-11.6	43.0*	47.6	ATG4B conf=65.5*
SMILES	Pemphigus Ab inh	NSD2 inh	N-glyco inh	CaV13 ICDI inh	Vif inh	ATG4B inh	PLA2 counter	others
S=C(NCc1cccs1)Nc1cccc(Cl)c1Cl	110.7	-3.7	-3.0	-8.7	-5.5	51.5*	52.5*
Cc1c(Cl)cccc1NC(=S)NCc1cccs1	95.7	-0.1	-3.6	-5.4	3.3	57.1*	68.8*
COc1ccccc1CNC(=O)C/C(C)=N/NC(=O)Cc1ccccc1	.	-6.8	2.4	-5.3	1.4	-3.8	.
C=CCN1C(c2ccc(Br)cc2)=CS/C1=C(/C#N)c1nnc(N2CCOCC2)n1-c1ccccc1	90.4	7.7	-3.7	-4.8	0.2	61.4*	69.9*
CC(C)c1ccc(NC2CCCN(C(=O)c3cccs3)C2)cc1 (stereo not drawn)	107.3	13.2	-1.5	-7.6	-3.4	76.5*	73.4*
CC(NS(=O)(=O)c1ccc(CCC(=O)NCc2cccnc2)cc1)c1ccccc1 (stereo not drawn)	100.2	-2.1	-2.1	-3.4	-5.6	89.9*	-3.6
CCC(=O)Nc1c(C)nn(-c2ccc(C)c(C)c2)c1C	83.9	-1.1	-1.6	-2.8	0.0	-3.8	.
COc1ccc(S(=O)(=O)N2CCCCCC2)cc1C(=O)NCCc1ccc(F)cc1	101.8	-0.2	-3.6	-2.6	-3.4	-5.0	.
CNC(=O)CC1C(=O)N(C)C(=S)N1NC(=O)c1ccccc1 (stereo not drawn)	113.7	-1.9	0.2	-5.6	0.5	-3.7	.
N#Cc1c(-c2ccccc2)nc(SCC(=O)N2c3ccccc3Sc3ccccc32)[nH]c1=O	92.5	38.1	2.5	-1.1	-8.5	57.4*	59.1*
N#Cc1c(-c2ccccc2)nc(SCC(=O)N(c2ccccc2)c2ccccc2)[nH]c1=O	97.6	8.8	-1.4	-3.4	1.4	13.2	.
O=C(CCc1cccc(Cl)c1)N1CCCC(Nc2ccccc2)C1 (stereo not drawn)	110.4	7.1	-1.5	-15.6	19.7	47.6*	49.6
O=C(CCn1c(=O)oc2ccc(Cl)cc21)N1CCN(c2ccccc2)CC1	99.9	1.3	0.7	-20.9	.	-7.8	.
COc1cc(C(=O)NCC2CCCCC2)cc(OC)c1OC	97.2	0.3	4.8	-3.4	12.9	-1.7	.
COCCn1c(SCc2cc(C(C)=O)ccc2OC)nc2cc(Cl)ccc2c1=O	128.3	-0.7	6.8	-9.0	4.1	63.0*	63.0*
CC12CCC(C(=O)Nc3ccc(Cl)cc3)([C@H](Br)C1=O)C2(C)C (stereo partly drawn)	96.7	-3.8	-0.5	-19.8	0.8	-3.1	.

Compound activity from PubChem.
